Reference: PubChem BioAssay AID652115 (Broad Institute, 2013)
Where “and” joins values, the source holds several entries; their conditions need not be identical. Identical values can stand only once. Screen size: about 330,000 compounds; about 3,800 (1.2%) were called active. The sample as a whole holds a higher share of actives than the screen did. Unmarked numbers belong to inactive results. Rule as the data show it: active = inhibition above about 15%; inconclusive = no clear call, values can overlap the other calls; inactive = below that.

These compounds were tested against NAD-dependent protein deacylase sirtuin-5, mitochondrial (Homo sapiens) (UniProt Q9NXA8) (assay: blockers of sirtuin-5 deacylase activity – biochemical, fluorescence imaging, single point, set 5, primary screen (AID 652115)). Details: Purified SirT5, succinyl-peptide AMC, trypsin-coupled fluorescence; at 15 µM; active compounds read high.
Sequence of NAD-dependent protein deacylase sirtuin-5, mitochondrial (Homo sapiens) (Q9NXA8 whole entry, looked up): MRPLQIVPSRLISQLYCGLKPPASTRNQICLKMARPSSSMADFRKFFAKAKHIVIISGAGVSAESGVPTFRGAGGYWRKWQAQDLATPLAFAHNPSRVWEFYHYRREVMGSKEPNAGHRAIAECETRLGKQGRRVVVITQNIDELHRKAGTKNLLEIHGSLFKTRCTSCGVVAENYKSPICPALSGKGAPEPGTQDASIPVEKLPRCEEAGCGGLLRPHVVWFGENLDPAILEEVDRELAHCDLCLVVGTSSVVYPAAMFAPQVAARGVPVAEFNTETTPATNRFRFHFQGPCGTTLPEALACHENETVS
With CCc1nnc(NS(=O)(=O)c2ccc(NC(=O)c3cccc(OC(F)(F)C(F)F)c3)cc2)s1 the inhibition was -3.94%.
In the case of CC(C)OCCCNC(=S)N1CCC(C(=O)c2ccc3c(c2)OCCO3)CC1, the inhibition is reported as 26.6% (active).
O=C(c1ccc(F)cc1)N1CC(=O)N2[C@@H](CO)[C@H](c3ccc(C4=CCCC4)cc3)[C@@H]2C1 showed an inhibition of -4.25%.
With Cc1ccccc1C(=O)NCCN=C1NS(=O)(=O)c2ccccc21 the inhibition was 1.57%.
C/C=C/c1ccc2c(c1)O[C@H](CN(C)C)[C@H](C)CN([C@H](C)CO)S2(=O)=O was tested, and the inhibition was -0.588%.
For C[C@H](CO)N1C[C@H](C)[C@H](CN(C)C(=O)Nc2ccc(F)cc2)OCCCC[C@H](C)Oc2ccc(NC(=O)CCC(F)(F)F)cc2C1=O, the inhibition was -0.898%.
CN(C)CC(=O)Nc1ccc2c(c1)[C@H]1C[C@@H](CC(=O)NCc3ccc(Cl)cc3)O[C@@H](CO)[C@H]1O2 gave an inhibition of 4.32%.
Work on COc1ccc2c3c(n(C)c2c1)[C@H](CO)N(C(C)=O)CC31CN(C(=O)c2cnccn2)C1 yielded an inhibition of -3.27%.
CN(C)C(=O)C[C@@H]1CC[C@@H](NC(=O)NC2CCCC2)[C@@H](CO)O1 showed an inhibition of 1.11%.
Work on C#CCOc1ccc(/C=C2/C(=O)ON=C2C)cc1OCC yielded an inhibition of -2.23%.
In the case of CN(C)C(=O)[C@@H]1[C@@H](CO)[C@@H]2Cn3c(ccc(-c4ccccc4)c3=O)[C@@H]2N1CCC(F)(F)F, the inhibition is reported as 0.07%.
For CCN(CCn1cccn1)C(=O)CC1C(=O)NCCN1Cc1cccc(OC)c1OC (centres undefined), the inhibition was 16.5% (active).
With O=C(C[C@@H]1C=C[C@@H](NC(=O)C2CCC2)[C@H](CO)O1)NCC1CC1 the inhibition was -2.09%.
C[C@@H]1CN([C@@H](C)CO)S(=O)(=O)c2ccc(/C=C/c3ccccc3)cc2O[C@H]1CN(C)Cc1ccccc1 showed an inhibition of -1.92%.
For CO[C@H]1CN(C)C(=O)c2ccc(NC(=O)CC(F)(F)F)cc2OC[C@@H](C)N(C(=O)c2ccccc2F)C[C@@H]1C, the inhibition was 4.25%.
In the case of CC1COc2ccccc2N1C(=O)c1cccnc1Cl (centres undefined), the inhibition is reported as -1.34%.
For Cc1ccccc1S(=O)(=O)N[C@H]1CC[C@@H](CCn2cc(Cc3ccccc3)nn2)O[C@H]1CO, the inhibition was 31.4% (active).
Cc1cc(=O)[nH]c(N/N=C/c2ccc3c(c2)OCCO3)n1 showed an inhibition of 2.57%.
COc1ccc(CN(C)C[C@H]2Oc3c(NS(=O)(=O)c4ccc(Cl)cc4)cccc3C(=O)N([C@H](C)CO)C[C@@H]2C)cc1 showed an inhibition of -1.84%.
For CC1CCN(C(=S)c2ccc(-c3ccc(Cl)cc3Cl)o2)CC1, the inhibition was 17.1% (active).
Cc1ccccc1NC(=O)CN1C(=O)N/C(=C\c2cccn2-c2cccc(C(=O)O)c2)C1=O was tested, and the inhibition was 18.5% (active).
In the case of C[C@H]1CN([C@@H](C)CO)S(=O)(=O)c2ccc(C3=CCCC3)cc2O[C@@H]1CN(C)Cc1ccccc1, the inhibition is reported as 24.3% (active).
With COCC(=O)Nc1ccc2c(c1)C(=O)N(C)C[C@@H](OC)[C@H](C)CN(C(=O)c1ccccn1)[C@@H](C)CO2 the inhibition was 0.122%.
COCC(=O)N(C)C[C@@H]1Oc2cc(C#Cc3cccnc3)ccc2S(=O)(=O)N([C@H](C)CO)C[C@H]1C showed an inhibition of -3.01%.
In the case of CC(C)C(=O)Nc1ccc2c3c(cccc13)CC2, the inhibition is reported as 18.7% (active).
O=C1CN(Cc2ccc(F)cc2)C[C@H]2[C@@H](c3ccc(Br)cc3)[C@H](CO)N12 showed an inhibition of 2.52%.
CO[C@H]1CN(C)C(=O)c2ccc(NC(=O)c3ccno3)cc2OC[C@@H](C)N(S(C)(=O)=O)C[C@H]1C was tested, and the inhibition was 17% (active).
With CCCCN(C(=O)c1ccc(S(=O)(=O)N2CCOCC2)cc1)C1CCS(=O)(=O)C1 (centres undefined) the inhibition was 2.17%.
In the case of CC(C)NC(=O)N1[C@@H]2c3ccc(-c4ccc(F)cc4)c(=O)n3C[C@@H]2[C@@H](CO)[C@@H]1C(=O)N1CCOCC1, the inhibition is reported as -2.98%.
For O=C1NN(c2ccccc2)C(=O)/C1=C/c1ccc(-c2cccc(C(=O)O)c2)o1, the inhibition was 8.67%.
Cc1ccc(C(=O)N/C(=C\c2ccc(F)cc2)C(=O)NCCN2CCOCC2)cc1 was tested, and the inhibition was -1.92%.
In the case of COc1ccccc1-c1nnc(NC(=O)c2cccc(N3C(=O)CCC3=O)c2)o1, the inhibition is reported as 1.38%.
Compound O=C(C[C@H]1CC[C@H](NS(=O)(=O)c2ccccc2)[C@H](CO)O1)NCc1ccncn1 has an inhibition of 6.51%.
In the case of CC(Sc1nnc(CNC(=O)c2ccccc2F)n1C)C(=O)Nc1nccs1 (centres undefined), the inhibition is reported as -2.13%.
Cc1cnc(C)c(N2CCN(C(=O)C3CCC(=O)N(CCc4cccc(F)c4)C3)CC2)n1 (centres undefined) was tested, and the inhibition was -3.12%.
COc1ccc(S(=O)(=O)N2CCCCC2)cc1NC(=O)C1CC(=O)N(c2ccc3c(c2)OCCO3)C1 (centres undefined) showed an inhibition of -0.216%.
C[C@@H]1CN([C@H](C)CO)S(=O)(=O)c2ccc(C#CCN(C)C)cc2O[C@H]1CN(C)C(=O)CC1CC1 gave an inhibition of 2.43%.
In the case of Cc1ccccc1-c1ccc(C2[C@@H]3CN(C(=O)C4CCCCC4)C[C@H]2N3)cc1 (some centres undefined), the inhibition is reported as -6.18% and -1.65%.
For C[C@H]1CN([C@@H](C)CO)C(=O)c2cc(-c3cccc(F)c3)cnc2O[C@@H]1CN(C)S(C)(=O)=O, the inhibition was 0.285% and -8.78%.
In the case of Cc1scc(C(=O)NNC(=S)NCC(C)C)c1C, the inhibition is reported as -4.94%.
CC(Oc1ccc(F)cc1F)C(=O)/C=C/N(C)C (centres undefined) was tested, and the inhibition was 38.2% (active).
In the case of O=C(C1CCC1)N1CC(=O)N2[C@@H](CO)[C@@H](c3ccc(C#Cc4cccc(F)c4)cc3)[C@@H]2C1, the inhibition is reported as -4.53%.
In the case of COCC#Cc1ccc2c(c1)O[C@@H](CN(C)S(C)(=O)=O)[C@H](C)CN([C@H](C)CO)S2(=O)=O, the inhibition is reported as -0.381%.
C[C@@H](NC(=O)C[C@H]1C=C[C@@H](NC(=O)CN2CCOCC2)[C@@H](CO)O1)c1ccccc1 showed an inhibition of 0.512%.
With COc1cccc(/C=C2/SC(=S)N(CC(=O)NC3C=CS(=O)(=O)C3)C2=O)c1 (centres undefined) the inhibition was 7.07%.
CCC(=O)N1CCCCN2[C@H](CO)[C@@H](c3ccc(-c4cccnc4)cc3)[C@H]2C1 was tested, and the inhibition was 0.057%.
CC=Cc1ccc2n(c1=O)C[C@@H]1[C@@H](CO)[C@H](C(=O)NCC3CC3)[C@H]2N1C(=O)c1ccccc1 (mixture of isomers) was tested, and the inhibition was -10.5%.
With O=C(C[C@@H]1CC[C@@H]2[C@H](COC[C@@H](O)CN2Cc2ccc(Cl)cc2)O1)NCc1ccccc1Cl the inhibition was -1.3%.
In the case of O=C(C[C@@H]1C=C[C@@H](NC(=O)C2CC2)[C@H](CO)O1)NCCCN1CCOCC1, the inhibition is reported as 4.53%.
For CCOC(=O)c1c(NC(=O)C(C)Sc2c[nH]c3ccccc23)sc2c1CCC2 (centres undefined), the inhibition was 0.63%.
For CCCNC(=O)N(C)C[C@H]1Oc2ncc(-c3cccc(C#N)c3)cc2C(=O)N([C@@H](C)CO)C[C@H]1C, the inhibition was 0.845%.
With COCC(=O)N(C)C[C@@H]1Oc2cc(C#CCC(C)C)ccc2S(=O)(=O)N([C@@H](C)CO)C[C@@H]1C the inhibition was 15.3% (active).
COCC(=O)Nc1ccc2c(c1)OC[C@H](C)N(C(=O)c1cnccn1)C[C@@H](C)[C@@H](OC)CN(C)C2=O gave an inhibition of 10.6%.
In the case of O=C(NC(c1ccc(Cl)cc1)c1cnccn1)C1CCN(Cc2ccc(Cl)cc2)CC1 (centres undefined), the inhibition is reported as 18.2% (active).
In the case of COc1ccc2c3c(n(C)c2c1)[C@H](CO)N(S(=O)(=O)c1ccc(C)cc1)CC31CN(C(=O)c2ccccn2)C1, the inhibition is reported as 1.96%.
CCS(=O)(=O)Nc1ccc2c(c1)C(=O)N(C)[C@H]1CC[C@@H](CC(=O)Nc3ccccc3)O[C@H]1CO2 showed an inhibition of 2.87%.
CN(C)[C@@H]1C(=O)C(C(N)=O)=C(O)[C@@]2(O)C(=O)C3=C(O)c4c(O)ccc(Cl)c4[C@@H](O)[C@H]3C[C@@H]12 gave an inhibition of 6.39%.
C=CCN1C(=O)C2(OCCCO2)c2cccc(Cl)c21 gave an inhibition of -2.09%.
C[C@H](CO)N1C[C@H](C)[C@@H](CN(C)S(=O)(=O)c2ccccc2)Oc2ccc(NC(=O)Nc3ccc(F)cc3)cc2CC1=O was tested, and the inhibition was 3.49%.
Work on C/C=C/c1ccc2c(c1)O[C@@H](CN(C)S(=O)(=O)c1ccc(F)cc1)[C@@H](C)CN([C@H](C)CO)S2(=O)=O yielded an inhibition of 7.93%.
In the case of C/C=C/c1ccc(C2[C@H]3CNC[C@@H]2N3Cc2cccc(OC)c2)cc1 (some centres undefined), the inhibition is reported as -2.37% and 0.748%.
For CC(C)NC(=O)Nc1ccc2c(c1)CC(=O)N([C@H](C)CO)C[C@H](C)[C@H](CN(C)Cc1ccc3c(c1)OCO3)O2, the inhibition was 4.37%.
For C=C[C@H](OC)[C@@H](O)c1ccc(OC)c(O)c1, the inhibition was -1.66%.
Work on COc1ccc(Cl)cc1NC(=O)COc1ccc2c(c1)OCO2 yielded an inhibition of -11.6%.
In the case of CCOC(=O)C(C)Oc1cccc2c(=O)n(CC(=O)NCCc3ccc(OC)c(OC)c3)ccc12 (centres undefined), the inhibition is reported as -3.89%.
COCC(C)n1c(SCc2ccc(C(=O)OC)o2)nc2ccccc2c1=O (centres undefined) gave an inhibition of 1.17%.
With COC(=O)C1=C(C)N(C)C(=O)NC1c1ccc([N+](=O)[O-])o1 (centres undefined) the inhibition was 17.2% (active).
In the case of O=C(C[C@@H]1CC[C@H](NC(=O)Nc2ccc(F)cc2)[C@H](CO)O1)NCc1ccccn1, the inhibition is reported as 1.52%.
CCCNC(=O)N1[C@H](CO)[C@@H](c2ccc(-c3ccc(C(=O)N(C)C)cc3)cc2)[C@@H]1C#N was tested, and the inhibition was 5.61%.
